# Test results from the supplement of paper PMC8728848.
# The sample as a whole holds a higher share of the strongest signals than the screen did.
# B1: PX9937B-bvu-524-33-524 (Bacteroides vulgatus) (protein)
# chain: GTAYWKNPDQFTAFNTGLHALLREKSYNFFLLGEPRADIYGDNPIGGEASQGMERLPFNTINKENVGISNYGDMYKIINQINQMIAKTTETTILTEATQNYYLGEAYGMRAYLYFHLLRSWGDVVLYLDYTEGQNLDLSNITKGVSPATEVMEQIKKDIQASENAFGSDYSFKLGRHFWSAAATQMLKGEAYLWSGRQMNGGNSDYTIAKNAFENVKKADVGLVTSSFKDIFSFENKKNKEMIFTIHNGKDEYEMWGGYYRMRLIPAQDKMVKIYCDENGNSFVGTPDAQLNGLTQLQVRREFYFKGFRNNDTRWTTSLKAVYKKDAQGVVSYFGPITYKFQGTMLEGGSTRSFLDDFPIYRYADCLLQLAMAKVLLGEDPTEEINAVRERAYGSKYFNEHKAEIAYPNDNDPEFYTDNKWMKPDNAGALEAILKERLREFMFEGKRWYDIRLLGWDYVHQYSSAEQSRLLWPIDAGTLTNNSALKQTPGYE
# Legend:
# Test in all cases: glycan array binding signal (z-score within array); higher = stronger binding
# Details in all cases: glycan notation: IUPAC condensed, linker removed
# [1] = target: Fuc(a1-2)Gal(b1-3)GlcNAc(b1-2)Man(a1-3)[Fuc(a1-2)Gal(b1-3)GlcNAc(b1-2)Man(a1-6)]Man(b1-4)GlcNAc(b1-4)[Fuc(a1-6)]GlcNAc
# Summary of the method: (§1)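 Negative Z-scores can be read as non-binding. The Z-score is calculated within each array and then averaged across arrays of one protein sequence at different concentrations or buffers and across linkers. Arrays, 3228 in all, were curated from the Consortium for Functional Glycomics database and kept only where the protein sequence was available.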
# [2] = target: Fuc(a1-2)Gal(b1-3)GlcNAc(b1-3)[Gal(b1-4)GlcNAc(b1-6)]Gal(b1-4)Glc
# Summary of the method: as §1
# [3] = target: Fuc(a1-2)Gal(b1-3)[Fuc(a1-4)]GlcNAc
# Summary of the method: as §1
# [4] = target: Fuc(a1-2)Gal(b1-3)[Fuc(a1-4)]GlcNAc(b1-2)Man(a1-3)[Fuc(a1-2)Gal(b1-3)[Fuc(a1-4)]GlcNAc(b1-2)Man(a1-3)]Man(b1-4)GlcNAc(b1-4)GlcNAc
# Summary of the method: as §1
# [5] = target: Fuc(a1-2)Gal(b1-4)GlcNAc(b1-6)GalNAc
# Summary of the method: as §1
# [6] = target: Fuc(a1-2)Gal3S(b1-4)GlcNAc
# Summary of the method: as §1
# [7] = target: Fuc(a1-2)[Gal(a1-3)]Gal(b1-3)GalNAc(b1-3)Gal(a1-4)Gal(b1-4)Glc
# Summary of the method: as §1
# [8] = target: Fuc(a1-2)[Gal(a1-3)]Gal(b1-3)GlcNAc
# Summary of the method: as §1
# [9] = target: Fuc(a1-2)[Gal(a1-3)]Gal(b1-3)GlcNAc(b1-6)GalNAc
# Summary of the method: as §1
# [10] = target: Fuc(a1-2)[Gal(a1-3)]Gal(b1-4)[Fuc(a1-3)]GlcNAc(b1-3)GalNAc
# Summary of the method: as §1
# [11] = target: Fuc(a1-3)[Gal(b1-4)]GlcNAc(b1-2)Man(a1-3)[Fuc(a1-3)[Gal(b1-4)]GlcNAc(b1-2)Man(a1-6)]Man(b1-4)GlcNAc(b1-4)GlcNAc
# Summary of the method: as §1
# [12] = target: Fuc(a1-3)[Gal(b1-4)]GlcNAc(b1-3)Gal(b1-4)[Fuc(a1-3)]GlcNAc
# Summary of the method: as §1
# [13] = target: Fuc(a1-3)[Gal(b1-4)]GlcNAc(b1-6)GalNAc
# Summary of the method: as §1
# [14] = target: Fuc(a1-3)[Gal(b1-4)]GlcNAc6S
# Summary of the method: as §1
# [15] = target: Gal(a1-3)Gal(b1-3)GlcNAc(b1-6)GalNAc
# Summary of the method: as §1
# [16] = target: Gal(a1-3)Gal(b1-4)GlcNAc(b1-2)Man(a1-3)[Gal(a1-3)Gal(b1-4)GlcNAc(b1-2)Man(a1-6)]Man(b1-4)GlcNAc(b1-4)GlcNAc
# Summary of the method: as §1
# [17] = target: Gal(b1-3)GlcNAc(b1-2)Man(a1-3)[Gal(b1-3)GlcNAc(b1-2)Man(a1-6)]Man(b1-4)GlcNAc(b1-4)GlcNAc
# Summary of the method: as §1
# [18] = target: Gal(b1-3)GlcNAc(b1-2)Man(a1-3)[Gal(b1-3)GlcNAc(b1-2)Man(a1-6)]Man(b1-4)GlcNAc(b1-4)[Fuc(a1-6)]GlcNAc
# Summary of the method: as §1
# [19] = target: Gal(b1-3)GlcNAc(b1-3)Gal(b1-4)GlcNAc
# Summary of the method: as §1
# [20] = target: Gal(b1-3)GlcNAc(b1-3)Gal(b1-4)GlcNAc(b1-2)Man(a1-3)[Gal(b1-3)GlcNAc(b1-3)Gal(b1-4)GlcNAc(b1-2)Man(a1-6)]Man(b1-4)GlcNAc(b1-4)GlcNAc
# Summary of the method: as §1
# [21] = target: Gal(b1-3)GlcNAc(b1-6)Gal(b1-4)GlcNAc
# Summary of the method: as §1
# [22] = target: Gal(b1-3)GlcNAc(b1-6)[Gal(b1-3)]GalNAc
# Summary of the method: as §1
# [23] = target: Gal(b1-3)[Fuc(a1-4)]GlcNAc(b1-6)GalNAc
# Summary of the method: as §1
# [24] = target: Gal(b1-4)GlcNAc(b1-3)Gal(b1-3)GalNAc
# Summary of the method: as §1
# [25] = target: Gal(b1-4)GlcNAc(b1-3)Gal(b1-4)GlcNAc(b1-2)Man(a1-3)[Gal(b1-4)GlcNAc(b1-3)Gal(b1-4)GlcNAc(b1-2)Man(a1-6)]Man(b1-4)GlcNAc(b1-4)GlcNAc
# Summary of the method: as §1
# [26] = target: Gal(b1-4)GlcNAc(b1-3)Gal(b1-4)GlcNAc(b1-2)Man(a1-3)[Gal(b1-4)GlcNAc(b1-3)Gal(b1-4)GlcNAc(b1-2)Man(a1-6)]Man(b1-4)GlcNAc(b1-4)[Fuc(a1-6)]GlcNAc
# Summary of the method: as §1
binder,measurement,setting,value
B1,glycan array binding signal (z-score),[1],-0.232
same,glycan array binding signal (z-score),[2],-0.284
same,glycan array binding signal (z-score),[3],-0.457
same,glycan array binding signal (z-score),[4],-0.154
same,glycan array binding signal (z-score),[5],-0.136
same,glycan array binding signal (z-score),[6],-0.476
same,glycan array binding signal (z-score),[7],0.046
same,glycan array binding signal (z-score),[8],-0.275
same,glycan array binding signal (z-score),[9],-0.124
same,glycan array binding signal (z-score),[10],-0.416
same,glycan array binding signal (z-score),[11],1.23
same,glycan array binding signal (z-score),[12],-0.277
same,glycan array binding signal (z-score),[13],2.69
same,glycan array binding signal (z-score),[14],0.219
same,glycan array binding signal (z-score),[15],6.13
same,glycan array binding signal (z-score),[16],2.91
same,glycan array binding signal (z-score),[17],-0.057
same,glycan array binding signal (z-score),[18],0.088
same,glycan array binding signal (z-score),[19],-0.228
same,glycan array binding signal (z-score),[20],12.8
same,glycan array binding signal (z-score),[21],-0.085
same,glycan array binding signal (z-score),[22],7.68
same,glycan array binding signal (z-score),[23],-0.019
same,glycan array binding signal (z-score),[24],-0.08
same,glycan array binding signal (z-score),[25],2.05
same,glycan array binding signal (z-score),[26],1.48
